# This is one part of a sample in which the strongest signals are shown more often than they occur.
# Columns and labels:
# Experiment in all cases: glycan array binding signal (z-score within array); higher = stronger binding
# [1] = test system: Fuc(a1-2)Gal(b1-3)[Fuc(a1-4)]GlcNAc(b1-2)Man(a1-6)[Fuc(a1-2)Gal(b1-3)[Fuc(a1-4)]GlcNAc(b1-2)Man(a1-3)]Man(b1-4)GlcNAc(b1-4)[Fuc(a1-6)]GlcNAc; conditions: glycan notation: IUPAC condensed, linker removed
# Summary of the method: (§1)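 Glycan array data came from 3228 arrays in the Consortium for Functional Glycomics database, and only arrays with an available protein sequence were kept. Glycan names were put into IUPAC-condensed notation, and columns mapping to the same glycan were averaged. The binding signal is a within-array Z-score, averaged across arrays of one protein sequence run at different concentrations or buffers and across linkers. A negative Z-score can be read as non-binding.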
# [2] = test system: Fuc(a1-2)Gal(b1-3)[Fuc(a1-4)]GlcNAc; conditions: glycan notation: IUPAC condensed, linker removed
# Summary of the method: as §1
# [3] = test system: Fuc(a1-2)Gal(b1-4)GlcNAc(b1-3)[Fuc(a1-2)Gal(b1-4)GlcNAc(b1-6)]GalNAc; conditions: glycan notation: IUPAC condensed, linker removed
# Summary of the method: as §1
# [4] = test system: Fuc(a1-2)Gal(b1-3)GlcNAc(b1-3)[Neu5Ac(a2-6)Gal(b1-4)GlcNAc(b1-6)]Gal(b1-4)Glc; conditions: glycan notation: IUPAC condensed, linker removed
# Summary of the method: as §1
# [5] = test system: Fuc(a1-2)Gal(b1-3)[Fuc(a1-4)]GlcNAc(b1-3)[Gal(b1-4)GlcNAc(b1-6)]Gal(b1-4)Glc; conditions: glycan notation: IUPAC condensed, linker removed
# Summary of the method: as §1
# [6] = test system: Fuc(a1-2)Gal(b1-4)GlcNAc(b1-2)Man(a1-3)[Fuc(a1-2)Gal(b1-4)GlcNAc(b1-2)Man(a1-6)]Man(b1-4)GlcNAc(b1-4)GlcNAc; conditions: glycan notation: IUPAC condensed, linker removed
# Summary of the method: as §1
# [7] = test system: Fuc(a1-2)Gal(b1-4)GlcNAc(b1-3)Gal(b1-4)GlcNAc(b1-2)Man(a1-3)[Fuc(a1-2)Gal(b1-4)GlcNAc(b1-3)Gal(b1-4)GlcNAc(b1-2)Man(a1-6)]Man(b1-4)GlcNAc(b1-4)GlcNAc; conditions: glycan notation: IUPAC condensed, linker removed
# Summary of the method: as §1
# [8] = test system: Fuc(a1-2)Gal(b1-4)GlcNAc(b1-2)[Fuc(a1-2)Gal(b1-4)GlcNAc(b1-4)]Man(a1-3)[Fuc(a1-2)Gal(b1-4)GlcNAc(b1-2)Man(a1-6)]Man(b1-4)GlcNAc(b1-4)GlcNAc; conditions: glycan notation: IUPAC condensed, linker removed
# Summary of the method: as §1
# Fuc(a1-2)Gal(b1-4)Glc6S = conditions: glycan notation: IUPAC condensed, linker removed
# Summary of the method: as §1
# Fuc(a1-2)Gal(b1-4)GlcNAc = conditions: glycan notation: IUPAC condensed, linker removed
# Summary of the method: as §1
# Fuc(a1-2)Gal(b1-3)GlcNAc = conditions: glycan notation: IUPAC condensed, linker removed
# Summary of the method: as §1
# [9] = test system: Fuc(a1-2)Gal(b1-3)[Fuc(a1-4)]GlcNAc(b1-2)Man(a1-3)[Fuc(a1-2)Gal(b1-3)[Fuc(a1-4)]GlcNAc(b1-2)Man(a1-6)]Man(b1-4)GlcNAc(b1-4)GlcNAc; conditions: glycan notation: IUPAC condensed, linker removed
# Summary of the method: as §1
# [10] = test system: Fuc(a1-2)Gal(b1-4)GlcNAc(b1-3)GalNAc; conditions: glycan notation: IUPAC condensed, linker removed
# Summary of the method: as §1
# [11] = test system: Fuc(a1-2)Gal(b1-3)[Fuc(a1-4)]GlcNAc(b1-2)Man(a1-3)[Fuc(a1-2)Gal(b1-3)[Fuc(a1-4)]GlcNAc(b1-2)Man(a1-3)]Man(b1-4)GlcNAc(b1-4)GlcNAc; conditions: glycan notation: IUPAC condensed, linker removed; mutation: R125K
# Summary of the method: as §1
# [12] = test system: Fuc(a1-2)Gal(b1-4)Fuc(a1-3)]GlcNAc(b1-2)Man(a1-3)[Fuc(a1-2)Gal(b1-4)[Fuc(a1-3)]GlcNAc(b1-2)Man(a1-6)]Man(b1-4)GlcNAc(b1-4)GlcNAc; conditions: glycan notation: IUPAC condensed, linker removed; mutation: R125K
# Summary of the method: as §1
# [13] = test system: Fuc(a1-2)Gal(b1-4)GlcNAc(b1-2)Man; conditions: glycan notation: IUPAC condensed, linker removed
# Summary of the method: as §1
# [14] = test system: Fuc(a1-2)Gal(b1-4)GlcNAc(b1-3)Gal(b1-4)GlcNAc(b1-3)Gal(b1-4)GlcNAc; conditions: glycan notation: IUPAC condensed, linker removed; mutation: R125K
# Summary of the method: as §1
# [15] = test system: Fuc(a1-2)Gal(b1-4)GlcNAc(b1-3)Gal(b1-4)GlcNAc; conditions: glycan notation: IUPAC condensed, linker removed; mutation: R125K
# Summary of the method: as §1
# [16] = test system: Fuc(a1-2)Gal(b1-4)GlcNAc(b1-3)[Fuc(a1-3)[Gal(b1-4)]GlcNAc(b1-6)]Gal(b1-4)Glc; conditions: glycan notation: IUPAC condensed, linker removed
# Summary of the method: as §1
# [17] = test system: Fuc(a1-2)Gal(b1-4)GlcNAc(b1-6)GalNAc; conditions: glycan notation: IUPAC condensed, linker removed
# Summary of the method: as §1
# Sequence of CHI3L1 (Homo sapiens), P36222 (P36222 whole entry): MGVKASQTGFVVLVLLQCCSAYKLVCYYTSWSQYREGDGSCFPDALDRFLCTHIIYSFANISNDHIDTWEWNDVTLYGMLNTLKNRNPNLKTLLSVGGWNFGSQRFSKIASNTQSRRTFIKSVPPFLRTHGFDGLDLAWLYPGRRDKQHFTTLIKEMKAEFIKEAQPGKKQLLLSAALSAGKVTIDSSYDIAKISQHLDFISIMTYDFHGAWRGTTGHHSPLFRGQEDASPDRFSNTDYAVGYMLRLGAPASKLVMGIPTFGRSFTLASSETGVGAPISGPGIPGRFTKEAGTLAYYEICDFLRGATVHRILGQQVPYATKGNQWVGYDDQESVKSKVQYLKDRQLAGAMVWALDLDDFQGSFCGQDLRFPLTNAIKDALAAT
# Sequence of PILRb (Mus musculus), Q2YSF2 (Q2YSF2 entry or part of it): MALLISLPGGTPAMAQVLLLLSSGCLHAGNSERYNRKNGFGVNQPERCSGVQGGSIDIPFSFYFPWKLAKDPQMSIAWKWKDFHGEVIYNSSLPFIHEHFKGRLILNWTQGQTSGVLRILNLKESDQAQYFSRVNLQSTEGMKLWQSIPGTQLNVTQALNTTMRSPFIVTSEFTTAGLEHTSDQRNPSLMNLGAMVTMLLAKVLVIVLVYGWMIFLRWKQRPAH
# Sequence of Regenerating Gene IV (Homo sapiens), Q9BYZ8 (Q9BYZ8 whole entry, looked up): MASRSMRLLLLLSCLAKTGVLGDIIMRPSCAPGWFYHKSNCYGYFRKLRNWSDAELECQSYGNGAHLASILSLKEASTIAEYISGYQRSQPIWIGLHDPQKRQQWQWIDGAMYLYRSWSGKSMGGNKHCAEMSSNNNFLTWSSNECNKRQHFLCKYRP
# Sequence of Neurocan (Homo sapiens), O14594 (O14594 other isoform, or with tags, fused parts or gaps): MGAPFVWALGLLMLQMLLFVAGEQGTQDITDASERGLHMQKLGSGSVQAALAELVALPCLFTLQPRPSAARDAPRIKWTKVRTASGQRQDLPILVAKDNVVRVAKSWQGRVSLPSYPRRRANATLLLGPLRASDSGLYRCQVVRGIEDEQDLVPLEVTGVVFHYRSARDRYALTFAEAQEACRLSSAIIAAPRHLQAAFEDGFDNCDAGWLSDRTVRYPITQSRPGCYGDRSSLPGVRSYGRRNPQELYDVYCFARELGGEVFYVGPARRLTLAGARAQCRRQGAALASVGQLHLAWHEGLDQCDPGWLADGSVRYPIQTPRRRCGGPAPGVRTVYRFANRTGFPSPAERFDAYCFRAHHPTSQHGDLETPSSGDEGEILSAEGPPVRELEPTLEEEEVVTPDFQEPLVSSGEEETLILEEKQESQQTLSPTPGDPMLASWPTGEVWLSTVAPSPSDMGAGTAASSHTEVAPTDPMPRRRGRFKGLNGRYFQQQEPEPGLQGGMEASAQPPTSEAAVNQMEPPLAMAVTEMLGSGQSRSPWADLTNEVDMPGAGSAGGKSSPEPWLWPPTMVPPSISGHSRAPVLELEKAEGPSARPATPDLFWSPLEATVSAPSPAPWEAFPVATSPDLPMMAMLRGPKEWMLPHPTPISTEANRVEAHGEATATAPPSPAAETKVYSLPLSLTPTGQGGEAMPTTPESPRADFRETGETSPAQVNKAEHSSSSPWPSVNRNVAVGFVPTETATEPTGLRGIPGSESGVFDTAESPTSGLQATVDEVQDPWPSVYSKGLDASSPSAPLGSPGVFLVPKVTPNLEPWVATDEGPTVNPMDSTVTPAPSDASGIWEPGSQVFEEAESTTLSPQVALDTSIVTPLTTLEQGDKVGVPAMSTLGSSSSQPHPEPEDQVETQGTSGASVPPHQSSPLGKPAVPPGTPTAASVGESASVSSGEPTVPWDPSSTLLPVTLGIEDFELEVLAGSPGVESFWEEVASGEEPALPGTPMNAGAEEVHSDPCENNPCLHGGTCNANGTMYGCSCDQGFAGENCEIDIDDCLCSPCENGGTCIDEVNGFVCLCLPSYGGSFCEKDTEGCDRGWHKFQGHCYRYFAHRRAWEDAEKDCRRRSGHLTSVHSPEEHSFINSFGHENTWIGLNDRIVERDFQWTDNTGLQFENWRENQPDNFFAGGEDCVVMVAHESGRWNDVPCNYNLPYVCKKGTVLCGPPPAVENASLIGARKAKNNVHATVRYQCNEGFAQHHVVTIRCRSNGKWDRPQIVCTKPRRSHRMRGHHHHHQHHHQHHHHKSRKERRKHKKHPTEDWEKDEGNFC
substance,measurement,setting,value
"CHI3L1 (Homo sapiens), P36222",glycan array binding signal (z-score),[1],0.653
same,glycan array binding signal (z-score),[2],5.09
same,glycan array binding signal (z-score),[3],-0.129
MpAFP RI GFP (Marinomonas primoryensis),glycan array binding signal (z-score),[4],-0.127
same,glycan array binding signal (z-score),[5],-0.303
same,glycan array binding signal (z-score),[2],-0.05
same,glycan array binding signal (z-score),[6],-0.295
same,glycan array binding signal (z-score),[7],1.06
"Neurocan (Homo sapiens), O14594",glycan array binding signal (z-score),[8],0.982
"Regenerating Gene IV (Homo sapiens), Q9BYZ8",glycan array binding signal (z-score),Fuc(a1-2)Gal(b1-4)Glc6S,2.53
"HARE (Homo sapiens), Q8WWQ8",glycan array binding signal (z-score),Fuc(a1-2)Gal(b1-4)GlcNAc,2.62
"PILRb (Mus musculus), Q2YSF2",glycan array binding signal (z-score),Fuc(a1-2)Gal(b1-3)GlcNAc,-0.281
same,glycan array binding signal (z-score),[9],2.44
same,glycan array binding signal (z-score),[10],-0.066
"Siglec-8 (Homo sapiens), Q9NYZ4",glycan array binding signal (z-score),[11],1.44
same,glycan array binding signal (z-score),[12],2.42
same,glycan array binding signal (z-score),[13],-0.065
same,glycan array binding signal (z-score),[14],-0.32
same,glycan array binding signal (z-score),[15],-0.565
same,glycan array binding signal (z-score),[16],-0.102
same,glycan array binding signal (z-score),[17],0.139
same,glycan array binding signal (z-score),Fuc(a1-2)Gal(b1-4)GlcNAc; mutation: R125K,-0.001

# Source: the supplement of paper PMC8728848
